High-throughput results as filed in PubChem.
Pf growth 96h: inhibits malaria parasite growth, 96 h; P. falciparum luciferase reporter growth, 96 h; Potency, µM (doses to about 28.7 µM), for the others: top-dose activity change, negative = inhibition, actives largely listed as inhibitors; hit rate 6.9% among 320,000; note: potency is the fitted concentration of half-maximal effect; % is set by controls: 0 for no effect and ±100 for the full control effect
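Luminescence readout: decreased luciferase signal marks inhibited growth of reporter-expressing P. falciparum in infected red cells (2% hematocrit, 0.05% parasitemia final), exposed to compound two generations (96 h, 37 C, 5% CO2).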
Pf growth 48h: inhibits P. falciparum growth in the first generation, 48 h; P. falciparum luciferase growth in erythrocytes, 48 h; Potency, µM (series often up to 28.7 µM), inactives show at the highest dose activity change, negative = inhibition, usual class: inhibitors; hit rate 5.9% among 310,000; note: potency is the fitted concentration of half-maximal effect; % is set by controls: 0 for no effect and ±100 for the full control effect
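Luminescence readout; reporter = integrated firefly luciferase in P. falciparum. RBC culture at 2% hematocrit, 0.1% parasitemia final, 37 C/5% CO2; decreased signal taken as growth inhibition.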
Cycloheximide cs: counter-screen for Shiga toxin inhibitors: cycloheximide protein synthesis inhibition | cell reporter, cycloheximide protein synthesis inhibition counterscreen | hit rate 12% among 300,000 | max response, %; in the data active = max response mostly above about 13%, no sharp cut-off; inactive = mostly below about 14%; note: read at 38.3 µM for the half of the compounds with a filed dose; 0% is about no effect
Marburg entry inh: Marburg virus entry inhibition; AID 540276; Marburg virus pseudotyped entry inhibition, cell reporter; hit rate 1.8% among 300,000; Potency, µM (series often up to 37.8 µM), for the others: top-dose activity change, negative = inhibition, usual class: inhibitors; calls by dose curve; tested in HEK293 cells; note: potency is the fitted concentration of half-maximal effect; % is set by controls: 0 for no effect and ±100 for the full control effect
Shiga inhibitor: blocks Shiga toxin action in Vero cells; Vero cells, Shiga toxin protein synthesis inhibition reporter; inhibition, % at 38.7 µM; hit rate 9.2% among 290,000; in the data active = inhibition mostly above about 28%, no sharp cut-off; inactive = mostly below about 43%; note: 0% is about no effect
Lassa entry inh: inhibitors of Lassa virus binding or cell entry; AID 540256; Potency, µM (doses to about 37.9 µM), for the others: at the top dose activity change, negative = inhibition, hits mostly inhibitors; hit rate 1.2% among 300,000; Lassa virus pseudotype entry inhibition, cell reporter; calls by dose curve; tested in HEK293 cells; note: potency is the fitted concentration of half-maximal effect; % is set by controls: 0 for no effect and ±100 for the full control effect; nearly all actives have a fitted effect of over 50% in size
Active calls of the source: *; ? = inconclusive; / = no result shown; [ ] = dose if it differs, or a comment. Sampled rows, rich in hits. Any-hit rate of the full collection: about 19%. Unless noted, calls come from the whole dose curve; as a rule, active = well fitted inhibition curve with a large enough effect; inconclusive = small, poorly fitted or top-dose-only effect, or another doubt; inactive = no such curve, though single readings can be large or run the other way.

SMILES	Pf growth 96h	Pf growth 48h	Cycloheximide cs	Marburg entry inh	Shiga inhibitor	Lassa entry inh
CC(=O)Nc1sc2c(c1C(c1ccccn1)N1CCCC1)CCCC2 (stereo unspecified)	10.4µM*	9.28µM*	17.6	?	3.4	?
Fc1ccc(-n2cc(-c3ccccc3)c3c(N4CCOCC4)ncnc32)cc1	?	-25.4%	2.6	?	-19.5	?
O=C(NCc1ccccc1)c1ccc(NS(=O)(=O)c2cccs2)cc1	21.6%	1.4%	/	/	/	/
COc1ccc(CCNC(=O)/C(C#N)=C/c2cccc(OCc3ccccc3)c2)cc1OC	11.7µM*	?	10.9	?	34.0	-19.0%
CSc1ccc(S(=O)(=O)NCC(=O)OCC(=O)NCC2CCCO2)cc1[N+](=O)[O-] (stereo unspecified)	18.4%	1.7%	/	3.6%[46.1 µM]	/	12.3%
CN1/C(=C\C(=O)COc2ccc3c(c2)OCO3)C(C)(C)c2ccccc21	-1.1%	?	10.7*	-1.2%	10.6	-18.1%
FC(F)(F)c1cc(C(F)(F)F)c2ccc(N/N=C/c3cccc(Cl)c3)nc2n1	5.1%	-11.8%	2.1	/	-19.5	/
c1cncc(Nc2nc(-c3cccnc3)cs2)c1	/	0.0%	11.6	7.7%	20.6	12.5%
O=S(=O)(NCc1csc(-c2cccs2)n1)c1cccs1	48.3%	21.8%	17.5*	0.4%[46.1 µM]	53.0*	?
O=c1oc(-c2ccccc2)cc(Cl)c1Cl	-11.6%	-8.7%	15.9	11.2µM*	44.0	?
O=C(CN1CCCCC1)N/N=C/c1cc2ccccc2nc1Cl	-20.1%	-9.7%	13.6	1.2%[46.1 µM]	29.2	?
Cc1cc(=O)n2[nH]c(C(F)(F)F)c(-c3ccccc3)c2n1	61.6%	5.5%	-2.0	/	-2.9	/
CCOc1ccc(N(C(=O)c2snc(C(N)=O)c2N)C(C(=O)NC2CCCC2)C(C)C)cc1 (stereo unspecified)	-20.9%	0.0%	6.4	?	-1.6	-27.1%
Cc1cc2cc(CNC(=O)NC3CCCCC3)ccc2[nH]1	/	?	17.9*	28.6%	39.7*	23.0%
Cc1ccc(C2CC(c3cccc(C)c3)n3ncnc3N2)cc1 (stereo unspecified)	?	/	-2.8	4.0%	-15.2	/
Cc1cc2cc(CCNC(=O)c3ccc(S(=O)(=O)N4CCOCC4)cc3)c(=O)[nH]c2cc1C	8.28µM*	?	-1.2	-22.7%[46.1 µM]	24.3	-23.6%
O=C(Nc1ccc(OC(F)(F)F)cc1)Nc1cccnc1	10.4µM*	?	31.5*	/	69.5*	/
COc1ccc(N(C)C(=O)c2ccc3snnc3c2)cc1	10.4µM*	0.3%	5.3	3.5%	20.8	-9.0%
COc1cc(C2c3c(-c4cc(C)ccc4O)n[nH]c3C(=O)N2Cc2cccnc2)cc(OC)c1OC (stereo unspecified)	/	/	/	1.2%[46.1 µM]	/	?
O=C(Nc1nnc(-c2ccco2)s1)C1CC1	-4.5%	45.5%	22.8*	14.1%	31.0*	1.3%
COc1ccc(/C=c2/sc3n(c2=O)C(c2ccccc2OC)C2=C(N=3)c3ccccc3CC2)cc1O (stereo unspecified)	2.33µM*	2.08µM*	0.6	23.1µM*	-20.6	-25.1%
CCOc1cc(/C=N/NC(=O)c2cccs2)ccc1OC(=O)N1CCOCC1	-12.8%	5.2%	45.1*	-0.5%	108.7*	?
CCOc1ccc(CNC(=O)C2CCN(Cc3cc4ccccc4n3Cc3ccccc3C)CC2)cc1	/	/	/	/	/	12.9%[46.1 µM]
NC(=O)C(c1ccc(Cl)cc1)c1ccc(Sc2ccccc2)nn1 (stereo unspecified)	?	/	-1.9	-7.1%	16.9	-18.0%
Cc1cc(NS(C)(=O)=O)c(=O)n(Cc2cccc(F)c2)c1	2.62µM*	16.8%	-3.2	/	-2.0	/
SMILES	Pf growth 96h	Pf growth 48h	Cycloheximide cs	Marburg entry inh	Shiga inhibitor	Lassa entry inh
COc1ccc(NC(=O)Cn2c(CCC(=O)O)ccc2-c2ccccc2)cc1	78.3%	7.1%	-1.1	/	16.3	/
Cc1cccc(OCCC(=O)Nc2ccc(S(=O)(=O)N3CCCC3)cc2)c1	-0.6%	?	0.7	?	-12.9	-29.4%
CCn1ccnc1CNC(=O)c1ccc2oc(C(C)C)nc2c1	0.0%	22.8%	10.9	0.2%[46.1 µM]	-21.4	-1.4%[46.1 µM]
Cc1nc(-c2ccc([N+](=O)[O-])cc2)sc1C(=O)O	-7.2%	95.5%	20.1*	15.3%[46.1 µM]	36.4	20.1%
Cc1ccc(NC(=O)C2C3CC4OC(=O)C2C4C3)cc1Cl (stereo unspecified)	7.8%	7.9%	6.1	?	-3.8	3.9%
CC(C)(O)c1[nH]c2ccc(C(F)(F)F)cc2c1C(C)(C)O	27.7%	0.0%	7.9*	/	19.7	/
CCCCOc1ccc(C(=O)Nc2ccc(CN3CCOCC3)cc2)cc1	?	?	1.9	/	-3.6	/
Cc1cc(-c2csc(NC(=O)c3cc4ccccc4o3)n2)c(C)n1C	-19.3%	55.7%	31.9*	-11.2%	40.0*	-1.8%
O=C(NC(Cc1ccccc1)C(=O)N1CCN(S(=O)(=O)c2ccccc2F)CC1)c1ccccc1 (stereo unspecified)	-57.8%	?	/	-14.0%[46.1 µM]	/	-0.8%
COc1cccc(Oc2ccc(C(F)(F)F)cc2N)c1	46.1%	52.2%	28.9*	?	86.9*	?
N#Cc1ccc(-c2csc(NC3=NCCCCC3)n2)cc1	-41.4%	-8.1%	19.8*	-11.0%	73.2*	-0.8%
CC/C(=C\C(=O)c1cccnc1)Nc1ccc(C)c(C)c1	?	?	17.0*	3.0%	51.6*	-30.0%
N#Cc1ccc(CSc2ccccn2)c(Cl)c1	2.5%	?	24.8*	13.8%[46.1 µM]	117.1	0.8%[46.1 µM]
CCc1cccc(CC)c1-n1c(SCn2nnc3ccccc3c2=O)nnc1-c1cccnc1	4.15µM*	/	-1.6	?	-13.4	?
CCOc1ccc(-c2nc(CSCC(=O)N3CCN(c4ccc(F)cc4)CC3)c(C)o2)cc1	/	/	/	/	/	-1.4%[46.1 µM]
OCCNc1ncnc2c1nnn2Cc1ccccc1	?	7.8%	-2.6	-10.5%	-4.4	11.6%
CCc1nccc2c1nc(-c1nonc1N)n2CC	/	/	/	/	/	25µM*
O=C(NCc1ccccc1Cl)C1CCN(S(=O)(=O)N2CCCCC2)CC1	/	-5.8%	2.6	3.3%	17.4	4.5%
CC(C)CN(CC(C)C)CC(O)COc1ccccc1Br (stereo unspecified)	3.29µM*	?	-3.9	?	-12.3	?
CC12C=C(C=Cc3ccc(Br)cc3)C(C)(C1)[C@H](c1ccc(Br)cc1)CC2=O (stereo partly specified)	/	/	/	-26.3%[14.2 µM]	/	?
Cc1ccccc1CC(=O)NCCN1CCCCC1	-9.0%	14.1%	-2.6	13.5%	-6.4	-25.9%
NS(=O)(=O)c1ccc(N=Nc2c(O)[nH]c3ccc(C(=O)NCCc4cnc[nH]4)cc23)cc1	/	/	/	/	/	4.99µM*
CCc1ccc2nc(N(Cc3cccnc3)C(=O)c3ccc(C#N)cc3)sc2c1	/	/	/	/	/	2.0%[46.1 µM]
Cn1c(COc2ccc(Cl)cc2)nnc1SCC(=O)NC1CCCCC1	/	/	/	-5.7%	/	-1.3%
Cc1nc(-c2ccccc2)sc1-c1ccn[nH]1	291.9%	182.5%	27.8*	/	69.3*	/
